Data taken from PubChem BioAssay AID1159580 (chemical genetic matrix, 2015).
Values joined by “and” are separate entries in the source; they are usually repeats but may differ in a detail not shown here. Identical values can stand only once. Out of some 5,500 compounds screened, about 2,000 (36%) were called active. Not shown: some 18% with an inconclusive outcome. Rule as the data show it: active = normalized growth mostly below about 0.91 (no sharp cut-off); inconclusive = no clear call, values can overlap the other calls; inactive = mostly above about 0.92. The list shows a part of the results.

Assay: chemical genetic growth profiling, strain panel (AID 1159580);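 also: tested at 20 µM; growth read once vehicle control cultures reached saturation at 30 °C; 1 = growth at the plate median or of vehicle wells; lower values mean less growth of the strain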
Conditions: S. cerevisiae deletion strains, growth OD

Measured: normalized growth

COc1ccc2cc([C@H](C)CO)ccc2c1
inactive: locus YAL013W, strain DEP1, active compounds read low 0.982 | locus YAL021C, strain ccr4, active compounds read low 1.04 | locus YAL026C, strain drs2, active compounds read low 1.01 | locus YAL030W, strain snc1, active compounds read low 1 | locus YBL061C, strain skt5, active compounds read low 1.01 | locus YBR009C, strain hhf1, active compounds read low 1.01 | locus YBR021W, strain FUR4, active compounds read low 1.02 | locus YBR023C, strain chs3, active compounds read low 1.01 | locus YBR171W, strain sec66, active compounds read low 1.01 | locus YBR229C, strain ROT2, active compounds read low 0.947 | locus YBR231C, strain swc5, active compounds read low 1.07 | locus YBR279W, strain paf1, active compounds read low 1.01 | locus YCL011C, strain gbp2, active compounds read low 1.01 | locus YCL016C, strain dcc1, active compounds read low 1.01 | locus YCL029C, strain bik1, active compounds read low 0.976 | locus YCL061C, strain MRC1, active compounds read low 1.02 | locus YCL069W, strain vba3, active compounds read low 1.01 | locus YCR088W, strain abp1, active compounds read low 0.936 | locus YDL005C, strain med2, active compounds read low 1.02 | locus YDL035C, strain GPR1, active compounds read low 0.955 | locus YDL040C, strain nat1, active compounds read low 1.01 | locus YDL074C, strain BRE1, active compounds read low 0.996 | locus YDL101C, strain DUN1, active compounds read low 0.989 | locus YDL134C, strain PPH21, active compounds read low 0.98 | locus YDL185W, strain tfp1, active compounds read low 0.962 | locus YDL192W, strain arf1, active compounds read low 0.966 | locus YDR001C, strain nth1, active compounds read low 1.01 | locus YDR069C, strain doa4, active compounds read low 1.02 | locus YDR101C, strain arx1, active compounds read low 0.976 | locus YDR137W, strain rgp1, active compounds read low 1.03 | locus YDR150W, strain NUM1, active compounds read low 0.974 | locus YDR159W, strain sac3, active compounds read low 1 | locus YDR162C, strain NBP2, active compounds read low 0.961 | locus YDR195W, strain ref2 1.04 | locus YDR297W, strain sur2, active compounds read low 1.01 | locus YDR318W, strain mcm21, active compounds read low 0.98 | locus YDR334W, strain swr1, active compounds read low 1.03 | locus YDR335W, strain msn5, active compounds read low 1.02 | locus YDR388W, active compounds read low 0.983 | locus YDR392W, strain spt3, active compounds read low 1.03 | locus YDR502C, strain sam2, active compounds read low 0.95 | locus YEL003W, strain gim4, active compounds read low 1.01 | locus YEL037C, strain rad23, active compounds read low 1.01 | locus YEL061C, strain CIN8 (second series), active compounds read low 1.01 | locus YEL061C, strain CIN8, active compounds read low 0.987 | locus YER015W, strain faa2, active compounds read low 1.01 | locus YER016W, strain bim1, active compounds read low 1.01 | locus YER110C, active compounds read low 0.954 | locus YER111C, strain swi4, active compounds read low 1.02 | locus YER155C, strain BEM2 (second series), active compounds read low 1.01 | locus YER155C, strain BEM2, active compounds read low 1.01 | locus YER167W, strain BCK2, active compounds read low 0.975 | locus YFR010W, strain ubp6, active compounds read low 1.02 | locus YGL078C, strain dbp3, active compounds read low 0.982 | locus YGL086W, strain mad1, active compounds read low 0.984 | locus YGL167C, strain pmr1, active compounds read low 1.01 | locus YGL173C, strain kem1, active compounds read low 1 | locus YGL227W, strain vid30, active compounds read low 1 | locus YGL240W, strain doc1, active compounds read low 1.01 | locus YGL248W, strain PDE1, active compounds read low 0.98 | locus YGL253W, strain hxk2, active compounds read low 1.03 | locus YGR078C, strain PAC10, active compounds read low 0.987 | locus YGR135W, strain pre9, active compounds read low 0.949 | locus YGR229C, strain SMI1, active compounds read low 0.979 | locus YGR252W, strain gcn5, active compounds read low 0.894 | locus YHR013C, strain ard1, active compounds read low 1.07 | locus YHR027C, strain rpn1, active compounds read low 1.01 | locus YHR030C, strain SLT2, active compounds read low 0.985 and 0.928 | locus YHR079C, strain IRE1 (second series), active compounds read low 0.979 | locus YHR079C, strain IRE1, active compounds read low 0.95 | locus YHR094C, strain hxt1, active compounds read low 0.981 | locus YHR129C, strain ARP1, active compounds read low 0.995 | locus YHR142W, strain chs7, active compounds read low 1.02 | locus YHR200W, strain rpn10, active compounds read low 0.973 | locus YIL066C, strain RNR3, active compounds read low 0.969 | locus YIL073C, strain SPO22, active compounds read low 0.954 | locus YIL125W, strain kgd1, active compounds read low 0.974 | locus YIR030C, strain dcg1, active compounds read low 0.975 | locus YJL092W, strain hpr5, active compounds read low 1.01 | locus YJL095W, strain BCK1 (second series), active compounds read low 1 | locus YJL095W, strain BCK1, active compounds read low 0.996 and 0.935 | locus YJL115W, strain asf1, active compounds read low 1.02 | locus YJL129C, strain trk1, active compounds read low 1.02 | locus YJL134W, strain LCB3, active compounds read low 0.984 | locus YJL154C, strain vps35, active compounds read low 1.01 | locus YJL164C, strain tpk1, active compounds read low 1.01 | locus YJL166W, strain qcr8, active compounds read low 1.01 | locus YJL168C, strain set2, active compounds read low 0.982 | locus YJL187C, strain SWE1 (second series), active compounds read low 0.982 | locus YJL187C, strain SWE1, active compounds read low 1.01 | locus YJR043C, strain POL32, active compounds read low 0.994
